Measured values: PubChem BioAssay (NCATS)
Inconclusive results are not listed. Where a call stands in place of a potency, no number is given. The source made the active and inactive calls. Calls follow the shape of the dose curve; as a rule, active = well fitted cell-killing curve with a large enough effect; inconclusive = small, poorly fitted or top-dose-only effect, or effect the other way; inactive = flat fitted curve, though single readings scatter.

experiment: Cell Viability - LYMP2-003 (AID 965); conditions: LYMP2-003 lymphoblastoid cell viability; series mostly up to 92.2 µM;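 also: cells exposed to compounds for 24 h before reading; nearly all actives have a fitted effect of over 50% in size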
From the text: NIH Chemical Genomics Center [NCGC]
NIH Molecular Libraries Screening Centers Network [MLSCN]
National Institutes of Environmental Health Sciences [NIEHS]
National Toxicology Program [NTP]
We have developed a 1536-well cell-based assay for quantitative high throughput screening (qHTS) against a number of cell lines to determine in vitro cytotoxicity of small molecules. This particular assay uses a human lymphoblastoid cell line (LYMP2-003) purchased from Coriell Institute for Medical Research.
NCGC Assay Protocol Summary:
The CellTiter-Glo luminescent cell viability assay (Promega) is a homogeneous method to measure the number of viable cells in culture. The end point readout of this assay is based on quantitation of intracellular ATP, an indicator of metabolic activity, using the luciferase reaction. Luciferase catalyzes the oxidation of beetle Luciferin to oxyluciferin and light in the presence of ATP. The luminescent signal is proportional to amount of ATP present.
Using the CellTiter-Glo luminescent cell viability assay, the amount of cellular ATP was measured in the lymphoblastoid cell line with complete culture medium following compound treatment for 24 hours. The assay was performed in opaque white Kalypsys 1536-well plates. In the screen, tetraoctylammonium bromide was used as positive control. Library compounds were measured for their ability to cause acute toxicity in the cell line, as reflected by a decrease in intracellular ATP levels, in a concentration-dependent manner. […] AC50 values were determined from concentration-response data modeled with the standard Hill equation.
qHTS protocol for CellTiter Glo lymphoblastoid cellular assay
[Step] [Parameter] [Value] [Description]
1. Reagent; 5 uL; 2500 lymphoblastoid cells/well
2. Time; 5 hr; 37 C incubation
4. Controls; 23 nL; Tetraoctylammonium bromide 6.4pM to 92 uM
5. Time; 24 hr; 37 C incubation
6. Reagent; 5 uL; CellTiter Glo reagent
7. Time; 30 min; Room Temperature
8. Detection; Luminescence; Viewlux plate reader
Keywords: cell viability, cytotoxicity, lymphoblastoid cell line, luminescence, NTPHTS, NTPHTS_NCGC, NIEHS, DSSTox, MLSMR, MLSCN, NIH Roadmap, qHTS, NCGC
Potency is read from the fitted curve at half-maximal effect.

SMILES | Potency
CCCCC(=O)Cl | inactive
CCCCC#N | inactive
O=Cc1ccc(Cl)cc1Cl | inactive
COC(C)(C)C | inactive
Cc1ccc2c(C)cccc2c1 | inactive
CN(C)c1ccc(N)cc1 | 50.1 µM (active)
CC(C)OC(=O)Cc1ccccc1 | inactive
Nc1ccc(Cl)c(Cl)c1 | inactive
FC(Cl)(Cl)Cl | inactive
Oc1c(Cl)c(Cl)cc(Cl)c1Cl | inactive
Cc1cc(N=Nc2ccccc2C)ccc1N | inactive
O=C(Cc1ccccc1)OCc1ccccc1 | inactive
Nc1cccc2ccccc12 | inactive
CCCCCOC(=O)c1ccccc1C(=O)OCCCCC | inactive
CCCCOC(=O)c1ccccc1N | inactive
CC(C)CC(C)N (stereo not given) | inactive
CCOC(=O)C1OC1(C)c1ccccc1 (stereo not given) | inactive
COc1ccc(C=O)cc1 | inactive
CCN(CC)N=O | inactive
CC(C)[N+](=O)[O-] | inactive

SMILES | Potency
C=COC(C)=O | inactive
Cc1ccc(N)c(C)c1 | inactive
CC(C)(C)OOC(=O)c1ccccc1 | inactive
O=c1ccc(=O)[nH][nH]1 | inactive
C=CCCC#N | inactive
Clc1ccc(C(c2ccccc2Cl)C(Cl)(Cl)Cl)cc1 (stereo not given) | inactive
CCN(CC)CCO | inactive
O=C(O)c1cccc(Cl)c1 | inactive
c1ccc(Nc2ccc(Nc3ccccc3)cc2)cc1 | inactive
Cc1coc2c1CCC(C)C2 (stereo not given) | inactive
Oc1ccc(Cl)c(Cl)c1Cl | inactive
O=C(O)C(Br)CBr (stereo not given) | inactive
C(CCOCC1CO1)COCC1CO1 (stereo not given) | inactive
Oc1cccc(Cl)c1Cl | inactive
Clc1ccc(C(Cl)(Cl)Cl)cc1Cl | inactive
CC(=O)CCC(C)=O | inactive
CSSC | inactive
ClCCOCCCl | inactive
CC(C)(Cl)Cl | inactive
COC(=O)c1ccccc1N | inactive
